Test [1] is described as follows: qHTS assay to identify small molecule agonists of the sonic hedgehog signaling (Shh) pathway (AID 1259368).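 Further: NIH/3T3-derived 3T3Gli1-Luc cells carrying a stable Gli1-driven firefly luciferase reporter; series mostly up to about 92 µM; nearly all actives have a fitted effect of over 15% in size.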 In a few lines: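 A Gli1 transcriptional response element controlled firefly luciferase in 3T3Gli1-Luc cells. Compounds and a positive control were added 4 hr after plating, and cells were incubated a further 24 hr at 37 C before luminescence detection.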
The nature of test [2]: qHTS assay to identify small molecule antagonists of the sonic hedgehog signaling (Shh) pathway (AID 1259369). Further: nearly all actives have a fitted effect of over 45% in size. Further: potency means the concentration at half of the fitted maximal effect. The method, boiled down:
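For antagonist detection, the reporter line received test compounds together with conditioned medium, incubated 24hr at 37 C, 5% CO2, then luminescence was recorded following 30min room-temperature luciferase reagent incubation.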

For test [3], the target named is Estrogen receptor beta (Homo sapiens) (UniProt Q92731). The test can be described thus: qHTS assay to identify small molecule agonists of the estrogen receptor beta (ER-beta) signaling pathway (AID 1259377; active means well fitted activation curve with a large enough effect in the signal ratio in the repeat runs, not every such curve was filed as active; the % refers to the signal ratio; further: potency means the concentration at half of the fitted maximal effect). The method, boiled down: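 Ratiometric beta-lactamase FRET read-out came after 2 h substrate loading at room temperature. It followed 16 h compound treatment at 37C of GripTite HEK293T cells carrying a UAS-bla reporter, plated in 2% charcoal-stripped FBS medium.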
Sequence of Estrogen receptor beta (Homo sapiens) (Q92731 whole entry, looked up): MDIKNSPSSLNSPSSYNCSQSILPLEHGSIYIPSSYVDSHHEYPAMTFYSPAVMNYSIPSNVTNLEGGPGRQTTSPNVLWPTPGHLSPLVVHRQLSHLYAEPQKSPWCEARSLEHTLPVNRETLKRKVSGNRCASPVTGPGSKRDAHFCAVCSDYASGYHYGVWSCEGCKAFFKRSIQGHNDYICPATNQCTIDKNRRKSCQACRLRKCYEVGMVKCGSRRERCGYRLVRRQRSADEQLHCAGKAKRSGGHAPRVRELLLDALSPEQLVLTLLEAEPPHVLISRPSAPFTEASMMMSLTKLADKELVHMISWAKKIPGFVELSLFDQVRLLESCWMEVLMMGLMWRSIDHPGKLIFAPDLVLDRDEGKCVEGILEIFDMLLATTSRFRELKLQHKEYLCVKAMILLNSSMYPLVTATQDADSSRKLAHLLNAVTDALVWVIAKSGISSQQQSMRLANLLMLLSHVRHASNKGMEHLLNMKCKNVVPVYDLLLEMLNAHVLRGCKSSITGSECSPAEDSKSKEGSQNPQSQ

The target is the same in test [4]. In words: qHTS assay to identify small molecule antagonists of the estrogen receptor beta (ER-beta) signaling pathway (AID 1259378; active means well fitted inhibition curve with a large enough effect in the signal ratio in the repeat runs, not every such curve was filed as active; the % refers to the signal ratio). The method, boiled down:
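Antagonist mode: compounds added to beta-lactamase reporter HEK293T ER-beta-UAS cells stimulated with E2 (1nM final), 16 hr at 37C. LiveBLAzer B/G FRET substrate, 2 hours room temperature, fluorescence read-out.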

A short description of test [5]: qHTS assay to identify small molecule agonists of the androgen receptor (AR) signaling pathway in the presence of an antagonist - cell viability counter screen (AID 1259379; active means well fitted curve in the direction sought with a large enough effect in the repeat runs; an effect the other way counts as inactive or inconclusive; further: nearly all actives have a fitted effect of over 25% in size; further: potency means the concentration at half of the fitted maximal effect;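 on activity change, negative = cytotoxicity: MDA-kb2 human breast cancer cells carrying an MMTV luciferase reporter; series mostly up to about 92 µM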). The method, boiled down: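 Seed MDA-kb2 at 3,000 cells/well; incubate 5 hr, 37C, 0% CO2. Add nilutamide to 3.0uM final, then pin compounds at 15 concentrations. Incubate 16 hr. Add CellTiter-Fluor at 15 hr, read fluorescence after 1 hr.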

Test [6] is described as follows: qHTS assay to identify small molecule agonists of the estrogen receptor beta (ER-beta) signaling pathway - cell viability counter screen (AID 1259380; active means well fitted curve in the direction sought with a large enough effect in the repeat runs; an effect the other way counts as inactive or inconclusive; further: nearly all actives have a fitted effect of over 30% in size). The method, boiled down: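 CellTiter-Glo read, 30 min RT, same wells as bla assay; cells ER-beta-UAS-bla HEK293T; 16 hr compound, 37C; medium 2% charcoal-stripped FBS.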
Test [7] has as its target Androgen receptor (Homo sapiens) (UniProt P10275). In words: qHTS assay to identify small molecule agonists of the androgen receptor (AR) signaling pathway in the presence of an antagonist (AID 1259381). Further: nearly all actives have a fitted effect of over 15% in size. The method, boiled down: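 Test compounds at 15 concentrations were incubated for 16hr with MDA-kb2 reporter cells in presence of 3.0uM nilutamide (final). Signal: ONE-Glo luciferase luminescence.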

The nature of test [8]: qHTS assay to identify small molecule antagonists of the estrogen receptor beta (ER-beta) signaling pathway - cell viability counter screen (AID 1259382; active means well fitted curve in the direction sought with a large enough effect in the repeat runs; an effect the other way counts as inactive or inconclusive; further: series mostly up to about 92 µM; nearly all actives have a fitted effect of over 55% in size). In a few lines: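 In this multiplexed counter screen, cells were seeded at 2,000 per well in medium with 2% charcoal-stripped FBS and incubated 6 hr before compound and 1nM final E2 were added. Sixteen hours later, ATP-based luminescence reported viability.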

In test [9] the target is Estrogen receptor (Homo sapiens) (UniProt P03372). In words: qHTS assay to identify small molecule agonists of the estrogen receptor alpha (ER-alpha) signaling pathway in the presence of an antagonist (AID 1259383). Further: top concentration of the series differs between compounds; nearly all actives have a fitted effect of over 15% in size. In a few lines:
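Stably transfected VM7Luc4E2 reporter cells, kept 5 days in charcoal-stripped serum, received ICI-182,780 at 10.0nM final before compound addition. Following 22hr incubation at 37C and 5% CO2, luciferase signal was read by luminescence.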

Test [10] in a line: qHTS assay to identify small molecule agonists or antagonists of the thyroid stimulating hormone receptor (TSHR) signaling pathway - wild type cell line counter screen (AID 1259384). In a few lines: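 Counter screen in untransfected Hek293: compounds (15-point titration, triplicate) plus phosphodiesterase inhibitor Ro20-1724 added after 18 h plating; 30 min RT. Intracellular cAMP via competitive d2/cryptate immunoassay, 1 h incubation.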

The structures appear in SMILES notation. Unmarked numbers belong to inactive results. Inconclusive results are not listed. Calls of active or inactive are those of the source. Unless noted, the call rests on the fitted dose curve.
On the % scale 0 is the no-effect control and ±100 the full control effect.

Sequence of Androgen receptor (Homo sapiens) (P10275 whole entry, looked up): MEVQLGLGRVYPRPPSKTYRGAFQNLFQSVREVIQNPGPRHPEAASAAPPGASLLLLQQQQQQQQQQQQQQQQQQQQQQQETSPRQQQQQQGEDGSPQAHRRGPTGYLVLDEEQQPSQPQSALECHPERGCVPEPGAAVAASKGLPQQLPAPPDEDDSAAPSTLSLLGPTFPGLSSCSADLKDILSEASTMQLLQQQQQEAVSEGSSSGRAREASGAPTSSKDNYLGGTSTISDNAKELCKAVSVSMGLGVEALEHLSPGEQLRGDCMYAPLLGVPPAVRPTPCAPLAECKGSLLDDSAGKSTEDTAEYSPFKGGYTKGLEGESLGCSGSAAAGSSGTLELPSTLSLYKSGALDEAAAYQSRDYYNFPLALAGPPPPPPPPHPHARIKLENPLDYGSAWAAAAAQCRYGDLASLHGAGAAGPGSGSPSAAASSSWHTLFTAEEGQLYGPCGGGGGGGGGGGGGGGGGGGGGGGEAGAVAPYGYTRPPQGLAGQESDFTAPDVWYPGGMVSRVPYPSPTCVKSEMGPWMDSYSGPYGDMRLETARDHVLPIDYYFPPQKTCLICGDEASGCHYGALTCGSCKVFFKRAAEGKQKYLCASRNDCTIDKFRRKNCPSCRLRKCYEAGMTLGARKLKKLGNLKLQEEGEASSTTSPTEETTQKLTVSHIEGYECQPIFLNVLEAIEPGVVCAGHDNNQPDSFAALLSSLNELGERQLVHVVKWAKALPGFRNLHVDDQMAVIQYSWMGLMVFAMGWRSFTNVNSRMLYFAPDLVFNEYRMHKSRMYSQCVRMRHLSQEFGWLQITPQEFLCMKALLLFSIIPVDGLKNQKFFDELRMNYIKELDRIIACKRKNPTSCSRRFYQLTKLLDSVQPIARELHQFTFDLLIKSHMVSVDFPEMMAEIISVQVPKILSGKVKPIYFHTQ
Sequence of Estrogen receptor (Homo sapiens) (P03372 whole entry, looked up): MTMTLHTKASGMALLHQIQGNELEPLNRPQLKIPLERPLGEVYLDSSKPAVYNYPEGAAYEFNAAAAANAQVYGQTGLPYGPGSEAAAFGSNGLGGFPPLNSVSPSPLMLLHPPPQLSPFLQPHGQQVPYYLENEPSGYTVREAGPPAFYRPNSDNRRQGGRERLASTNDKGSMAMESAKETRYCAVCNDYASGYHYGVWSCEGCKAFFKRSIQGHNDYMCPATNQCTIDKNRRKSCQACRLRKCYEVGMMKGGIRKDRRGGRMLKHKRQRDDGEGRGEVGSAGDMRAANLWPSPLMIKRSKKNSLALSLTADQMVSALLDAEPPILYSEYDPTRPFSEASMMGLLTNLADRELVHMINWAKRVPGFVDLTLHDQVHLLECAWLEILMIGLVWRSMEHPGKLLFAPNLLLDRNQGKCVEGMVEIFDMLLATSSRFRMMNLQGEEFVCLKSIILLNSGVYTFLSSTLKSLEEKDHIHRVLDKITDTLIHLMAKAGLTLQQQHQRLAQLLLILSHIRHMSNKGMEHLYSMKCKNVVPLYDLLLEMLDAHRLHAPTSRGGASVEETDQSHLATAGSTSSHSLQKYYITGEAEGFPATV

`CN(C)C(=O)Oc1cc(OC(=O)N(C)C)cc(C(O)CNC(C)(C)C)c1` (stereo unspecified): the result in test [1], in [4] and in [10] was inactive. Further, the Potency entry in [2], in test [3], in test [5], in test [6], in test [7] and in test [8] was “inactive” each time. Moreover, the Potency entry in [9] was “inactive”.
As for `C[N+]1(C)CCCCC1`, the call in test [1], in [4] and in test [10] was inactive. For the same molecule, the Potency entry in test [2], in test [3], in [5], in [6], in [7] and in [8] was “inactive” throughout.
For `N[C@@H]1C[C@H]1c1ccccc1`, the call in test [1], in test [4] and in test [10] was inactive. In addition, the Potency result in [2], in test [3], in test [5], in [6], in test [7] and in test [8] was “inactive” in each case. The Potency entry in [9] is “inactive”.
Regarding `Clc1cc2c(cc1Cl)Oc1cc(Cl)c(Cl)cc1O2`, in test [1], the activity change is 0.117% [at 0.349 µM]. In addition, the activity change, negative = inhibition in test [2] is -6.77% [at 0.349 µM]. Also, the activation is -4.72% [at 0.348 µM] in test [3], 3.07% [at 0.349 µM] in test [7] and -1.56% [at 0.349 µM] in test [9]. Further, in [4], the activity, negative = inhibition was 4.24% [at 0.349 µM]. The activity change, negative = cytotoxicity was 1.17% [at 0.35 µM] in [5] and 2.45% [at 0.349 µM] in [6]. For the same molecule, in test [10], the cAMP activity change is 1.16% [at 0.349 µM].
On to `BrCC1CO1` (stereo unspecified), for which the call in test [1] and in test [4] was inactive. The Potency entry in test [2], in test [3], in [5], in test [6], in [8] and in test [9] was “inactive” throughout.
For `CC(Cc1ccccc1)NCCCCl` (stereo unspecified), the molecule was classed as inactive in test [1], in test [4] and in [10]. Besides, the Potency result in test [2], in [3], in [5], in test [6], in test [7] and in test [8] was “inactive” each time. Besides, the Potency entry in test [9] was “inactive”.
`CCNc1nc(Cl)nc(NC(C)(C)C)n1`: the call in test [1] and in test [4] was inactive. Also, the values for the Potency in test [2] and in [3] were 0.969 µM (active) and 27.3 µM (active), respectively. Further, the Potency entry in test [5], in test [6], in [7] and in test [8] was “inactive” each time.
For the molecule `O=C/C=C/c1ccco1`, the outcome in test [1] and in [4] was inactive. The Potency result in [2], in test [3], in test [5], in [6], in [7] and in [8] was “inactive” throughout. In addition, the Potency result in test [9] was “inactive”.
With `C[C@H](CN1CCOCC1)C(C(=O)N1CCCC1)(c1ccccc1)c1ccccc1`, the call in [1] and in test [4] was inactive. For the same molecule, the Potency result in test [2], in test [3], in [5], in test [6], in test [7] and in [9] was “inactive” in each case.
For the molecule `CS(=O)(=O)Cl`, the molecule was called inactive in [1], in test [4] and in test [10]. The Potency result in test [2], in test [3], in [5], in [6], in [8] and in [9] was “inactive” throughout.
As for `COC[C@@H](NC(C)=O)C(=O)NCc1ccccc1`, the call in test [1], in test [4] and in test [10] was inactive. Besides, the Potency result in test [2], in test [3], in test [5], in test [6] and in test [7] was “inactive” throughout.
Take `CC(C)(C1CCC(O)CC1)C1CCC(O)CC1` (stereo unspecified): the outcome in test [1] and in test [4] was inactive. Besides, the Potency entry in test [2], in test [5], in test [6], in test [8] and in test [9] was “inactive” in each case. In addition, in test [3], the Potency is 21.7 µM (active).
With `C#CC(C)(C)O`, the result in test [1] and in test [4] was inactive. The Potency result in [2], in test [3], in test [5] and in test [6] was “inactive” in each case.
Consider `CCC1(c2ccccc2)CCC(=O)NC1=O` (stereo unspecified), for which the outcome in test [1], in test [4] and in [10] was inactive. Further, the Potency entry in test [2], in test [3], in test [5], in test [6], in test [7] and in test [8] was “inactive” throughout. In test [9], the Potency entry is “inactive”.
Take `CN(C)CCc1c[nH]c2cccc(OP(=O)(O)O)c12`: the molecule was classed as inactive in test [1] and in [4]. Also, the Potency entry in test [2], in [3], in test [5], in test [6], in [8] and in test [9] was “inactive” each time.
For the molecule `OP(O)c1ccccc1`, the molecule was called inactive in test [1], in test [4] and in test [10]. Further, the Potency result in [2], in [3], in test [5], in test [6], in test [7] and in test [9] was “inactive” each time.
On to `Cc1ccc2c(c1)C1CN(C)CCC1N2` (stereo unspecified), for which the activity change in test [1] was 0.824% [at 18.9 µM]. The activity change, negative = inhibition in test [2] was 7.51% [at 19 µM]. In addition, the values for the activation in [3] and in test [9] were -2.72% [at 19 µM] and 0.841% [at 19 µM], respectively. The activity, negative = inhibition in test [4] is 2.34% [at 19 µM]. Besides, the activity change, negative = cytotoxicity in test [5] is 0.715% [at 19 µM]; in [6], -1.6% [at 19 µM]; in test [8] it was 0.836% [at 19 µM]. In addition, the cAMP activity change in [10] is -0.0429% [at 18.9 µM].
Regarding `O=C(NC(O)C(Cl)(Cl)Cl)NC(O)C(Cl)(Cl)Cl` (stereo unspecified), the outcome in [1] and in [4] was inactive. The Potency result in test [2], in test [3], in [5], in test [6], in test [8] and in test [9] was “inactive” throughout.
On to `CCOP(=S)(OCC)Oc1ccc(Cl)cc1Cl`, for which the molecule was called inactive in test [1], in test [4] and in [10]. Besides, the Potency entry in test [2], in test [3], in test [5], in test [6], in test [8] and in test [9] was “inactive” each time.
With `C=CC(=O)OCCN(C)C`, the molecule was classed as inactive in [1] and in test [4]. The Potency result in test [2], in test [3], in test [5], in test [6] and in test [8] was “inactive” each time.
Take `CC[C@@H](CO)NC(=O)[C@@H]1C=C2c3cccc4c3c(cn4C)C[C@H]2N(C)C1`: the molecule was called inactive in [1] and in test [4]. For the same molecule, the Potency entry in test [2], in test [3], in test [5], in test [6], in [8] and in test [9] was “inactive” in each case.
On to `CCCOC(=O)c1cncn1C(C)c1ccccc1` (stereo unspecified), for which the molecule was called inactive in test [1], in [4] and in [10]. Further, the Potency entry in [2], in test [3], in [5], in [6], in test [7] and in [8] was “inactive” throughout. For the same molecule, the Potency result in [9] was “inactive”.
As for `Cc1ccc2cc(C)ccc2c1`, the molecule was called inactive in [1] and in test [4]. In addition, the Potency entry in test [2], in [3], in test [5], in test [6] and in test [8] was “inactive” in each case.
Consider `COc1ccc(C=O)cc1O`, for which the call in test [1], in test [4] and in [10] was inactive. The Potency entry in test [2], in test [3], in [5], in test [6], in test [7] and in test [8] was “inactive” each time. Moreover, the Potency result in test [9] was “inactive”.
On to `CCN(CC)C1CCCCC1`, for which the result in [1] and in test [4] was inactive. Moreover, the Potency entry in test [2], in [3], in test [5], in test [6], in [7] and in test [8] was “inactive” throughout. The Potency result in [9] was “inactive”.
As for `CCOC1Oc2ccc(OS(C)(=O)=O)cc2C1(C)C` (stereo unspecified), the molecule was called inactive in test [1], in test [4] and in [10]. Moreover, the Potency entry in [2], in test [3], in test [6], in test [7], in [8] and in [9] was “inactive” each time. In addition, in test [5], the Potency is 68 µM (active).
As for `CCN[C@@H](C)Cc1ccccc1`, the molecule was called inactive in [1], in test [4] and in test [10]. Also, the Potency entry in test [2], in [3], in [5], in test [6], in test [7] and in test [8] was “inactive” in each case. For the same molecule, in [9], the Potency entry was “inactive”.

Values taken from PubChem BioAssay (Tox21).
